The list is not random: actives were taken first. Their share in the collection is about 2.9%.
PG9 binder: small molecules binding HIV-1 gp120 antibody PG9 | TR-FRET gp120-PG9 antibody binding | inhibition, % at 6.7 µM | hit rate 0.43% among 360,000; in the data active means inhibition above about 8.5%
Rev-erbA mod: modulates human Rev-erb alpha binding to DNA; activity, % at 10 µM; AID 1259318; P20393; Rev-erbα–FITC-DNA binding, fluorescence polarization, 90 min; hit rate 0.79% among 370,000;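 active means activity above about 14%, limit read from the data; passing the limit was not always enough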
EP2 mod: modulators of human EP2 prostaglandin E2 receptor | P43116 | hit rate 0.83% among 260,000 | AID 940 | induction, % at 25 µM | EP2-expressing cells, cAMP HTRF FRET, PGE2 co-stimulation;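 active means compounds whose cAMP rise, as percent of the full-agonist control response, exceeds 60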;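 further: rat C6 glioma line stably carrying human EP2 under a CMV promoter; the protocol text gives 20 µM as final concentration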
Target sequence (P43116 whole entry, looked up): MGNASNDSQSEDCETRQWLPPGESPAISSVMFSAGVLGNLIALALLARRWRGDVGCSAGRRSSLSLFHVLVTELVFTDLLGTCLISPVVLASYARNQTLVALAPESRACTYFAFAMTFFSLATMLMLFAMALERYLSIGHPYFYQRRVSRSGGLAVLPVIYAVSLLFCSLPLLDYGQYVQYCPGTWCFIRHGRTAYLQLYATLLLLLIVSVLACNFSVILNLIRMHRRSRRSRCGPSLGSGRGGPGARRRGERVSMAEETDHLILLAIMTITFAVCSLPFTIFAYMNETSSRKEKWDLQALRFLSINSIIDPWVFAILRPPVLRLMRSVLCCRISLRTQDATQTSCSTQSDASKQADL
RAM inhibit: inhibitors of the yeast RAM network | AID 868 | inhibition, % at 50 µM | S. cerevisiae dse1pr::URA3 reporter, 5-FOA growth OD615, 2 d; analog-sensitive cbk1-as2 kinase mutant strain | hit rate 1.8% among 190,000;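 active means inhibition above a set limit, 3 SD over mean compound inhibition, cut at about 8.4% in these data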;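 further: inhibition rescues growth on 5-FOA so higher OD means more RAM inhibition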
EP2 antag: EP2 receptor (human) inhibition; hit rate 0.52% among 260,000; AID 1422; inhibition, % at 25 µM; C6 glioma cells expressing human EP2, cAMP TR-FRET; cells stimulated with saturating PGE2;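 active means percent inhibition above 40 after rounding to a whole number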;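 further: rat C6 glioma host cells with rolipram phosphodiesterase inhibitor present; the protocol text gives 20 µM as final concentration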
SKN-1 inh: blocks SKN-1 activity in C. elegans. C. elegans VP596 Pgst-4::GFP/RFP ratio, acrylamide-induced, 24 h. inhibition, % at 21.8 µM. hit rate 0.49% among 360,000;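 active means interference check ratio from 0.5 to 1.5 plus GFP to RFP signal ratio inhibition reaching or exceeding a fixed threshold, cut at about 30% in these data, passing the limit was not always enough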
PG9 bind confirm: PG9 antibody binding, confirmed; hit rate 90% among 1,500; AID 651571; inhibition, % at 6.7 µM; TR-FRET PG9 antibody binding, biochemical; shares compounds with PG9 binder; in the data active means inhibition above about 9%
PGV04 Ab binding: PGV04 control antibody binding, counter-screen. shares compounds with PG9 binder. TR-FRET PGV04 antibody-gp120 binding, biochemical. inhibition, % at 6.7 µM. hit rate 95% among 1,500. AID 651604; in the data active means inhibition above about 9.5%
PG9 binder DR: small molecules binding HIV-1 gp120 antibody PG9; shares compounds with PG9 binder; TR-FRET PG9 antibody-gp120 binding inhibition; IC50, µM; 95 tested, under 10 active; AID 651848; in the data active means IC50 below about 10 µM
PGV04 DR counter: PGV04 binding, dose response counter-screen. hit rate 20% among 95. AID 651937. TR-FRET binding to control antibody PGV04. IC50, µM. shares compounds with PG9 binder
PG126 DR counter: counter-screen for PG9 binders: binding to control antibody PG126; shares compounds with PG9 binder; IC50, µM; TR-FRET binding to antibody PG126, counterscreen; AID 651939; hit rate 20% among 95
Each line names hits and unclear results; the compound was inactive in the other large screens (follow-up assays come after a bar, where shown). Unless noted, no stated cut-off is given here; in the data, active means IC50 below about 9 µM; inactive means the rest.

CC1CCCC(NC(=O)COC(=O)c2ccc3ccccc3n2)C1C (stereo not drawn)	PG9 binder 15 | PG9 bind confirm 24 | PGV04 Ab binding 32
N#Cc1cn(CC(=O)N2CCCCCC2)c2ccccc12	none (no result: PG9 binder, Rev-erbA mod, RAM inhibit, SKN-1 inh)
O=C(CN1CCCCC1)Nc1ncc(Cc2ccccc2Cl)s1	none (no result: PG9 binder, Rev-erbA mod, RAM inhibit, SKN-1 inh)
CCc1ccc(OCCCC(=O)Nc2nnc(COC)s2)cc1	none (no result: PG9 binder, Rev-erbA mod, RAM inhibit, SKN-1 inh)
Cc1ccc(CN2CCS(=O)(=O)CC2)cc1	PG9 binder 11 | PG9 bind confirm inactive | PGV04 Ab binding 13
COCCNC(=O)c1ccc2c(c1)C1C3CCC(C3)C1C(c1ccccc1)N2 (stereo not drawn)	none (no result: PG9 binder, Rev-erbA mod, RAM inhibit, SKN-1 inh)
Cc1ccc(N=Nc2c(O)ccc3cc(S(=O)(=O)O)ccc23)cc1	none (no result: PG9 binder, Rev-erbA mod, RAM inhibit, SKN-1 inh)
CC(=O)Oc1ccc(-c2nc3sc4c(c3c(=O)[nH]2)CCCC4)cc1	none (no result: PG9 binder, Rev-erbA mod, RAM inhibit, SKN-1 inh)
COc1ccc(NC(=O)NNC(=O)COc2ccc3ccccc3c2)cc1OC	none (no result: EP2 mod, RAM inhibit, EP2 antag)
CC(C)Cc1c2c([nH]c(=S)c1C#N)CCCC2	PG9 binder 15 | PG9 bind confirm inactive | PGV04 Ab binding inactive
CCOC(=O)Cn1c(=NC(=O)CSC(C)=O)sc2cc(F)ccc21	PG9 binder 40 | PG9 bind confirm 69 | PGV04 Ab binding 80
Cc1ccsc1/C=N/N=C/c1sccc1C	none (no result: EP2 mod, RAM inhibit, EP2 antag)
COc1cccc(CC(=O)N2CCC(c3nc4sc5c(c4c(=O)[nH]3)CCCC5)CC2)c1	none (no result: PG9 binder, Rev-erbA mod, RAM inhibit, EP2 antag, SKN-1 inh)
COc1ccc2[nH]c3c(=S)nc[nH]c3c2c1	PG9 binder 50, EP2 mod 62 | PG9 bind confirm 26 | PGV04 Ab binding 26 | PG9 binder DR inactive | PGV04 DR counter inactive | PG126 DR counter inactive
CSCCC(Nc1ncnc2ccc(Br)cc12)C(=O)O (stereo not drawn)	PG9 binder 13 | PG9 bind confirm 20 | PGV04 Ab binding 20
CN(C)CC1CCC/C(=C\c2ccc(OC(=O)/C=C/c3ccc(Cl)c(Cl)c3)cc2)C1=O (stereo not drawn)	none (no result: EP2 mod, RAM inhibit, EP2 antag)
COc1ccccc1NC(=O)N1CCC(NC(=O)c2cccc(C)c2)CC1	none (no result: PG9 binder, Rev-erbA mod, RAM inhibit, SKN-1 inh)
COCc1cc(C)n(CC(=O)Nc2ccc(Cl)cc2Cl)c(=O)c1C#N	PG9 binder 8.8 | PG9 bind confirm inactive | PGV04 Ab binding inactive | PG9 binder DR inactive | PGV04 DR counter inactive | PG126 DR counter inactive
CCOC(=O)c1c(NC(=O)C2C3C=CC(C3)C2C(=O)O)sc2c1CCC(C)C2 (stereo not drawn)	none
O=C(Nc1nc2c(F)cc(F)cc2s1)C1CCN(C(=O)c2ccc(F)cc2)CC1	PG9 binder 9.1 (no result: EP2 mod, RAM inhibit, EP2 antag) | PG9 bind confirm 9.7 | PGV04 Ab binding 17
CCc1ccccc1NC(=O)CSc1nnc2c(C)cc3cc4c(cc3n12)OCO4	none (no result: PG9 binder, Rev-erbA mod, RAM inhibit, SKN-1 inh)
O=C(CSc1nc2ccccc2c(=O)n1Cc1ccc(Cl)cc1)NCc1cccs1	PG9 binder 17 | PG9 bind confirm 21 | PGV04 Ab binding 30
O=C(O)c1ccccc1NC(=S)NC(=O)c1sc2ccccc2c1Cl	PG9 binder 9.8 | PG9 bind confirm 17 | PGV04 Ab binding 19
COC(=O)c1ccc(NC(=O)Cn2c(C)nc3ccccc3c2=O)cc1	none (no result: PG9 binder, Rev-erbA mod, RAM inhibit, SKN-1 inh)
Cc1ccc(S(=O)(=O)c2c(N)n(CCN3CCOCC3)c3nc4ccccc4nc23)cc1C	PG9 binder 26, RAM inhibit 11 | PG9 bind confirm 17 | PGV04 Ab binding 29
CC(C)[C@H](NC(=O)Cc1ccccc1)C(=O)OCc1cc(=O)n2c(n1)sc1ccccc12	PG9 binder 9.6 | PG9 bind confirm 17 | PGV04 Ab binding 21
O=C(Nc1cccc(F)c1)C1CCCCC1	none (no result: EP2 mod, RAM inhibit, EP2 antag)
O=C(O)c1cccc(CSc2nnc(-c3ccco3)o2)c1	none
Cc1sc2nc(SCC(=O)Nc3ccccc3F)[nH]c(=O)c2c1C	PG9 binder 8.7 (no result: EP2 mod, RAM inhibit, EP2 antag) | PG9 bind confirm 21 | PGV04 Ab binding 34
Cc1ccc(C)c(OCCCCn2cnc3ccccc3c2=O)c1	none
Cc1ccc(C2C(C#N)=C(N)SC(N)=C2C#N)cc1	PG9 binder 13 (no result: EP2 antag) | PG9 bind confirm inactive | PGV04 Ab binding inactive
O=C(CSc1nc2nc(-c3cccs3)cc(C(F)(F)F)c2c(=O)[nH]1)Nc1ccc(F)c(F)c1	PG9 binder 17 | PG9 bind confirm 20 | PGV04 Ab binding 28
O=c1nc2c3ccc4c(=O)n5c(=O)c6ccccc6nc5c5ccc(c(=O)n2c2ccccc12)c3c45	none (no result: PG9 binder, Rev-erbA mod, RAM inhibit, SKN-1 inh)
CCOc1ccc(NC(=O)CCC(=O)c2ccc(Br)cc2)cc1	PG9 binder 16 (no result: EP2 mod, RAM inhibit, EP2 antag) | PG9 bind confirm 18 | PGV04 Ab binding 22
Cc1ccc2ccc[n+](CCCS(=O)(=O)[O-])c2c1	none (no result: PG9 binder, Rev-erbA mod, RAM inhibit, SKN-1 inh)
CC1CCCC(NC(=O)COC(=O)c2ccccc2Sc2ccccc2C#N)C1C (stereo not drawn)	PG9 binder 12 | PG9 bind confirm 29 | PGV04 Ab binding 48
COc1ccc(N(C(=O)c2snc(C(N)=O)c2N)C(C(=O)NCc2ccccc2)c2ccc(O)cc2)cc1 (stereo not drawn)	none (no result: EP2 mod, RAM inhibit, EP2 antag)
CCC(c1nnnn1C1CCCC1)N(Cc1cccs1)Cc1cc2cc(OC)ccc2[nH]c1=O (stereo not drawn)	none (no result: PG9 binder, Rev-erbA mod, RAM inhibit, SKN-1 inh)
Cc1ccc(NC(=O)CSc2nnc3c(n2)[nH]c2c(C)ccc(C)c23)c(Br)c1	none (no result: PG9 binder, Rev-erbA mod, RAM inhibit, SKN-1 inh)
CCC1(O)C(=O)OCc2c1cc1n(c2=O)Cc2cc3cc(O)ccc3nc2-1 (stereo not drawn)	PG9 binder 19 (no result: EP2 mod, RAM inhibit, EP2 antag) | PG9 bind confirm 16 | PGV04 Ab binding 31
CSc1nc2sc3c(c2c(=S)[nH]1)CC(C)(C)OC3	PG9 binder 12 (no result: EP2 mod, RAM inhibit, EP2 antag) | PG9 bind confirm 44 | PGV04 Ab binding 73
Cc1csc2c(=O)sc(NC(=O)c3ccco3)nc12	PG9 binder 37 (no result: RAM inhibit) | PG9 bind confirm 49 | PGV04 Ab binding 78
O=C(CCc1ccccc1)NNC(=O)Cc1cccs1	none (no result: PG9 binder, Rev-erbA mod, RAM inhibit, SKN-1 inh)
Cc1nc2ccc(F)cc2cc1C(=O)Nc1ccc(Cl)c(Cl)c1	PG9 binder 22 | PG9 bind confirm 24 | PGV04 Ab binding 32
CCOC(=O)C1=C(C)NC(SCC(N)=O)=C(C#N)C1c1ccccc1 (stereo not drawn)	PG9 binder 14 | PG9 bind confirm inactive | PGV04 Ab binding 10
O=C(NCCNCc1ccco1)c1ccccc1	none (no result: PG9 binder, Rev-erbA mod, RAM inhibit, SKN-1 inh)
